Assay outcomes as filed in PubChem.
NS1 inh – influenza NS1 inhibition; Potency, µM (series often up to 46.1 µM); 270,000 tested, 0.4% active; calls by dose curve; note: actives are rising curves; nearly all actives have a fitted effect of over 50% in size
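Compounds were scored for reversing the slow growth caused by influenza A NS1 in S. cerevisiae, measured by optical density at 600 nm. Assay medium contained 2% galactose at pH 6.0; NS1-free yeast of the same strain were the positive control.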
Shiga toxin inh – Shiga toxin inhibition | inhibition, % at 38.7 µM | 290,000 tested, 9.2% active | Vero cells, Shiga toxin protein synthesis inhibition reporter; in the data active = inhibition mostly above about 28%, no sharp cut-off; inactive = mostly below about 43%
CHX counter – counter-screen for Shiga toxin inhibitors: cycloheximide protein synthesis inhibition; cell reporter, cycloheximide protein synthesis inhibition counterscreen; max response, %; 300,000 tested, 12% active; in the data active = max response mostly above about 13%, no sharp cut-off; inactive = mostly below about 14%; note: read at 38.3 µM for the half of the compounds with a filed dose
SARS PLpro yeast – SARS-CoV PLP inhibition in yeast; S. cerevisiae expressing SARS-CoV PLpro, growth rescue; Potency, µM (series often up to 32.9 µM), usual class: activators; 330,000 tested, 0.19% active; calls by dose curve; note: nearly all actives have a fitted effect of over 55% in size
LmPK inhibitor – LmPK (Leishmania mexicana) enzyme inhibition. 290,000 tested, 0.37% active. purified LmPK, Kinase-Glo ATP luminescence, 1 h. Potency, µM (titrated, usually from 57.5 µM), usual class: inhibitors. Q27686. AID 1721
Target sequence (Q27686 whole entry, looked up): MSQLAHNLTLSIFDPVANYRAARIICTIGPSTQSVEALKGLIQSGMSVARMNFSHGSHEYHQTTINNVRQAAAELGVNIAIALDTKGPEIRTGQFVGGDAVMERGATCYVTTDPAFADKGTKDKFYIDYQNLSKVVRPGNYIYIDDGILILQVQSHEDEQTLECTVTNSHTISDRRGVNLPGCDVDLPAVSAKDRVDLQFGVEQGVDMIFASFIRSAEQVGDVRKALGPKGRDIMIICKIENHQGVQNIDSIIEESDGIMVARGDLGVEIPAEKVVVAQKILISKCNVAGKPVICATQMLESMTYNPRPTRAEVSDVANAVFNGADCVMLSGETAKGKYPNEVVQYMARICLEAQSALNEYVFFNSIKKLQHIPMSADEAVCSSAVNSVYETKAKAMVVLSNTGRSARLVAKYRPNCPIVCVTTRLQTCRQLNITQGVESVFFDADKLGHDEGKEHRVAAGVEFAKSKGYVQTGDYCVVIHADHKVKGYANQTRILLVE
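Pyruvate kinase activity monitored as ATP production (luciferase luminescence). Conditions: 0.1 nM enzyme, 0.5 mM PEP, 0.1 mM ADP, 1 h, RT; normalized against uninhibited and no-enzyme wells.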
Tb PYK inh – T. brucei pyruvate kinase inhibition; Q57TT1; AID 624173; TbPYK enzyme, Kinase-Glo Plus ATP luminescence, 45 min; Potency, µM (highest dose often 76.8 µM), actives largely listed as inhibitors; 410,000 tested, 0.12% active; note: nearly all actives have a fitted effect of over 50% in size
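Screened from lowest to highest concentration, compounds were pinned into TbPYK/substrate mixtures, and ADP (130 uM final) was added. Plates sat at room temperature for 45 min prior to Kinase-Glo Plus detection by luminescence.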
A number is an active result; – = inactive; ? = inconclusive; · = no result shown; + = active, no number; [ ] = remark or other dose. This is one part of a sample in which hits are shown more often than they occur. Unless noted, calls come from the whole dose curve; as a rule, active = well fitted curve in the direction sought with a large enough effect; inconclusive = small, poorly fitted or top-dose-only effect, or another doubt; inactive = no such curve, though single readings can be large; an effect the other way counts as inactive or inconclusive.

SMILES | NS1 inh | Shiga toxin inh | CHX counter | SARS PLpro yeast | LmPK inhibitor | Tb PYK inh
Cc1ccccc1C(=O)NCCCc1ccccc1 | – | 139.8 | 39.1 | – | – | –
CCn1c(CCC(=O)N(C)CC(=O)Nc2cccc(F)c2)nc2cc(S(=O)(=O)N(C)C)ccc21 | · | · | · | – | · | –
Cc1ccc(C(=O)N/N=C\c2c(C)nn(-c3ccccc3)c2Cl)cn1 | – | – | – | – | ? | –
CCOc1cc(/C=N/Nc2ccc(C(=O)O)cc2)ccc1OC(=O)c1ccccc1C | – | – | 42.2 | – | – | –
CC(=O)Nc1ccc(C(=O)CSc2ncn(-c3ccccc3)n2)cc1 | – | – | 22.5 | – | – | –
O=C(NCCn1cccn1)c1ccc(OC2CCN(C(=O)C3CC3)CC2)cc1 | – | – | – | – | – | –
C=CCc1ccc(OCCOc2cccc3ccc(C)nc23)c(OC)c1 | – | 59 | 30 | – | – | –
Cc1cc(C)c2c(CC(=O)Nc3nccs3)coc2c1 | – | – | 20 | – | – | –
Cc1ccc(C)c(NC(=S)NNC(=O)c2ccco2)c1 | – | – | – | – | – | –
CC(C)N=C1NN=C(c2ccc(F)cc2)CS1 | · | 80 | 18 | – | ? | ?
Cc1cc(C(=O)CSc2n[nH]c(N)n2)c(C)n1-c1cc(F)ccc1F | – | 98 | 29 | – | – | –
O=[N+]([O-])c1ccccc1S(=O)c1ccccc1[N+](=O)[O-] | · | · | · | · | · | –
C(=N\Nc1nc(Nc2ccccc2)nc(N2CCCCC2)n1)/c1ccco1 | – | 32 | 28 | – | – | ·
O=C(N/N=C\c1ccc(CNS(=O)(=O)c2ccccc2)o1)C(=O)Nc1ccc(F)cc1 | – | – | 14 | – | – | –
CN1CCN(CCOc2ccc(-c3ccccc3)cc2)CC1 | – | 85.8 | 46.2 | ? | – | –
O=C(NC(c1ccc(Cl)cc1)c1cnccn1)C1CCN(CCCc2ccccc2)CC1 (stereo not drawn) | · | · | · | · | · | –
Nc1cccc(-c2nc3ccccc3[nH]2)c1 | – | 71 | 22 | – | ? | –
CC(NC(=O)Nc1ccc(Br)cc1)C(C)(C)C (stereo not drawn) | – | 79.7 | 27.0 | – | – | –
CCOC(=O)Cn1cncc1-c1ccc([N+](=O)[O-])cc1 | – | 84 | 72 | – | – | –
Cc1cn(CC(=O)N2CCN(c3ccccn3)CC2)c(=O)[nH]c1=O | · | · | · | · | · | –
CCOC(=O)C1CCN(C(=O)c2cc(COc3ccc(F)cc3F)on2)CC1 | – | 126.5 | 63.2 | – | – | –
Cc1ccc(/C(CSc2nccn2-c2ncc(C(F)(F)F)cc2Cl)=N\O)cc1 | – | – | – | – | – | –
N#C/C(=N\Nc1ccc(Cl)cc1)C(=N)N1CCCCCC1 | · | 144.6 | 42.8 | – | – | –
O=C(Nc1cccc(S(=O)(=O)N2CCCCC2)c1)c1ccc(N2CCCC2=O)cc1 | · | · | · | – | · | –
O=C(NCCc1ccc(Cl)cc1)c1ccc(CSCc2ccccc2Cl)o1 | · | · | · | · | · | –[15.4 µM]
SMILES | NS1 inh | Shiga toxin inh | CHX counter | SARS PLpro yeast | LmPK inhibitor | Tb PYK inh
c1ccc(C2=Nc3ccccc3NC(c3ccccc3)C2)cc1 (stereo not drawn) | – | 125.5 | 35.7 | – | – | –
COc1ccc(-c2c(C)nn(-c3ccccc3)c2N)cc1OC | – | – | – | – | – | –
COc1ccc(OC)c(NC(=O)CCCC(=O)NC2CCCCC2)c1 | – | – | – | – | – | –
Cc1cc2c(n1-c1ccc(C(=O)O)cc1)CCCCC2 | – | – | – | – | – | ·
Cc1c(CNCCc2ccccc2Cl)c(C(=O)O)c(C)n1-c1ccccc1 | – | – | 17 | – | – | –
CCCCCCCCN1C(=O)[C@H](CC(=O)N2CCOCC2)C[C@@]2(C(=O)OC)CCCCC=C12 | · | · | · | · | · | –
Cc1ccc2nc(-c3ccc(Cl)c(NC(=O)c4cccnc4)c3)oc2c1 | · | · | · | · | · | –
CCCCNC(=S)Nc1ccc(SC(F)F)cc1 | · | 148.6 | 60.5 | – | – | –
CCCCOC(=O)c1ccc(S(N)(=O)=O)o1 | – | – | 10.6 | – | – | –
Cc1cccc(NC(=O)N2CCc3ccccc3C2)c1C | – | 39 | 29 | – | – | –
Cc1ccc(NC(=O)[C@H](CC(C)C)NC(=O)[C@@H]2Cc3ccccc3CN2)cc1 | – | – | – | – | – | –
CCOC(=O)c1sc(=NC(=O)c2cccs2)n(C)c1C | · | 96 | 48 | – | – | –
Cc1c(Cl)cccc1Nc1nc(N)nc(CN2CCc3ccccc3C2)n1 | – | – | – | – | – | –
CCn1c(C)cc(/C=C2/NC(=O)N(c3ccccc3)C2=O)c1C | – | 97.0 | 42.6 | – | – | –
CO/N=C1\C[C@]2(C[C@@H]3C[C@H](C/C=C(/C)C[C@@H](C)/C=C\C=C4\CO[C@@H]5[C@@H](O)C(C)=C[C@@H](C(=O)O3)[C@]45O)O2)O[C@@H](/C(C)=C/C(C)C)[C@H]1C | · | · | · | · | · | –
O=C(O)c1cn(CCOc2ccccc2Cl)c2ccccc12 | · | 50 | 38 | – | – | –
CCn1c(O)c(/C=N/NC(=O)c2ccccc2)c(=O)n(CC)c1=S | – | 51.9 | 47.2 | – | – | –
Cc1nc(-c2ccc(NC(=O)c3ccccc3)cc2)cs1 | – | – | – | – | – | ?
COCC(C)NC(=O)c1cc(-c2cccc(OC)c2)on1 (stereo not drawn) | – | 81 | 28 | – | – | –
O=C1NC[C@H](CCCCN2C[C@H](Cc3ccccc3)N(CC3CCCCC3)C(=O)C2=O)N(CCc2ccccc2)C1=O | · | · | · | · | · | –
CN1CCN(CCCOc2ccc(-c3ccccc3)cc2)CC1 | – | 74.6 | 27.4 | – | – | –
O=C(Cc1ccc(Cl)cc1)Nc1ccc(SC(F)F)cc1 | – | 13.2 | 45.3 | – | – | –
CC(C)c1ccc(-n2c(O)c(/C=N/NC(=O)c3ccncc3)c(=O)[nH]c2=O)cc1 | – | – | – | – | – | –
COc1ccc(OCC(=O)NCc2nc(-c3ccccc3)no2)cc1 | · | · | · | · | · | –
O=C(Nc1ccccc1C(=O)OCC(=O)c1c[nH]c2ccccc12)c1ccco1 | – | 82 | 57 | – | – | –
SMILES | NS1 inh | Shiga toxin inh | CHX counter | SARS PLpro yeast | LmPK inhibitor | Tb PYK inh
CCOc1ccc2[nH]c3c(NCCOC)ncnc3c2c1 | – | 67 | 29 | – | – | –
O=C(N/N=C/c1cc(Br)cs1)c1ccccc1[N+](=O)[O-] | – | – | – | – | – | –
NNC(=O)c1nc[nH]c1C(=O)Nc1ccccc1 | ? | 22.4 | 13.8 | – | – | –
COc1ccc(C(=O)NCCc2csc(-c3ccc(Cl)cc3)n2)c(OC)c1 | · | · | · | · | · | –
COc1ccc(NCc2nnc(SCC(=O)c3ccc(OC)cc3)n2C)cc1 | – | – | 33.6 | – | – | ?
COc1cc(/C=N/NC(=O)C(=O)N2CCCCCC2)ccc1O | – | – | – | – | – | –
